Pf growth 96h: P. falciparum growth inhibition at 96 hours | P. falciparum luciferase reporter growth, 96 h | 6.9% of 320,000 active | Potency, µM (highest dose often 28.7 µM), inactives show at the top dose activity change, negative = inhibition, usual class: inhibitors; also: potency is read from the fitted curve at half-maximal effect; % is scaled to controls: 0 for no effect and ±100 for the full control effect
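Erythrocytes infected with luciferase-expressing P. falciparum were dispensed at 2% hematocrit and 0.05% parasitemia (final), then incubated with compounds 96 hours at 37 C in 5% CO2. Luminescence after detection reagent addition reported growth.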
SARS PLP yeast: inhibitors of SARS-CoV papain-like protease in yeast; S. cerevisiae expressing SARS-CoV PLpro, growth rescue; Potency, µM (series often up to 32.9 µM), without a hit: at the top dose activity, positive = growth rescue, hits mostly activators; 0.19% of 330,000 active; AID 485353; calls by dose curve; also: potency is read from the fitted curve at half-maximal effect; 0% is about no effect; nearly all actives have a fitted effect of over 55% in size
Cycloheximide cs: affects cycloheximide protein synthesis inhibition readout, counter-screen; cell reporter, cycloheximide protein synthesis inhibition counterscreen; max response, %; 12% of 300,000 active; in the data active = max response mostly above about 13%, no sharp cut-off; inactive = mostly below about 14%; also: read at 38.3 µM for the half of the compounds with a filed dose; 0% is about no effect
AMA1-RON2 inh: disrupts binding of P. falciparum AMA1 to RON2. AlphaScreen AMA1-biotinylated RON2 peptide binding. Potency, µM (series often up to 58.2 µM), without a hit: at the top dose activity change, negative = inhibition, hits mostly inhibitors. 0.2% of 360,000 active;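 also: potency is read from the fitted curve at half-maximal effect; 0% = vehicle wells and -100% = peptide control; nearly all actives have a fitted effect of over 45% in size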
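AMA1 (3D7) with his tag at 25 nM final met compounds first, then biotinylated RON2 peptide at 25 nM; detection used donor plus acceptor beads, 10 µg/mL apiece, read by AlphaScreen after 30 min at room temperature.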
Shiga toxin inh: inhibitors of Shiga toxin in Vero cells | Vero cells, Shiga toxin protein synthesis inhibition reporter | inhibition, % at 38.7 µM | 9.2% of 290,000 active; in the data active = inhibition mostly above about 28%, no sharp cut-off; inactive = mostly below about 43%; also: 0% is about no effect
Pf growth 48h: P. falciparum growth inhibition at 48 hours (one generation); Potency, µM (titrated, usually from 28.7 µM), without a hit: top-dose activity change, negative = inhibition, usual class: inhibitors; P. falciparum luciferase growth in erythrocytes, 48 h; 5.9% of 310,000 active; also: potency is read from the fitted curve at half-maximal effect; % is scaled to controls: 0 for no effect and ±100 for the full control effect
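Erythrocytes infected with P. falciparum carrying an integrated firefly luciferase reporter (2% hematocrit, 0.1% parasitemia final) were exposed to compounds in RPMI 1640 with 0.5% Albumax at 37 C, 5% CO2. Growth inhibition was scored as reduced luminescence.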
An asterisk follows results filed as active; ? = inconclusive; nt = no result given; [ ] = another dose, or the depositor's remark. In the library only some 19% were active in any assay of this set; here they are far more common. Unless noted, calls follow the shape of the dose curve; as a rule, active = well fitted curve in the direction sought with a large enough effect; inconclusive = small, poorly fitted or top-dose-only effect, or another doubt; inactive = no such curve, though single readings can be large; an effect the other way counts as inactive or inconclusive.

SMILES | Pf growth 96h | SARS PLP yeast | Cycloheximide cs | AMA1-RON2 inh | Shiga toxin inh | Pf growth 48h
COC(=O)CNc1c(-c2ccccc2)nc2ccc(Br)cn12 | 4.7% | -19.4% | 42.0* | 17.0% | 50.0* | nt
O=C(NCCc1ccccc1)C(=O)c1cn(CC(=O)N2CCCC2)c2ccccc12 | -7.7% | -5.5% | 19.2* | -2.5% | 6.2 | -7.6%
Cc1cc2nc(-c3ccco3)c(Cc3ccccc3C(F)(F)F)n2c(C)c1Br | nt | nt | nt | -0.7% | nt | nt
CC1CN=C(NCc2ccccc2Cl)S1 (stereo not given) | ? | 13.5% | 24.6* | 9.8% | 41.8* | ?
Oc1c(-c2cc(-c3ccco3)[nH]n2)ccc2ccccc12 | 10.2% | -5.0% | 47.9* | 2.6% | 148.7* | -11.1%
CN(C)S(=O)(=O)c1ccc(C(=O)OCCc2ccccc2)cc1 | -20.0% | 0.3% | 39.3* | 16.2% | 32.8 | 32.2%
CCOC(=O)c1oc2ccc(CNC3CCCCC3)c(Cl)c2c1C | -21.6% | -5.7% | -1.5 | -14.2% | -3.2 | ?
Clc1cccc(CSc2nnc(-c3cccnc3)n2Cc2ccco2)c1 | 17.8% | ? | -3.5 | 0.0% | -4.9 | ?
CC(=O)c1cccc(-n2c(CCC(=O)O)ccc2-c2cccs2)c1 | ? | -13.5% | 26.3* | -8.5% | 52.4 | ?
Cc1ccc(-c2nc(NCc3ccco3)c3ccccc3n2)cc1 | 2.3% | -95.5% | 69.0* | 1.1% | 36.3* | 5.6%
CC(C)CCN1CCN(Cc2cccn2-c2ccccn2)CC1CCO (stereo not given) | 10.0% | 0.2% | -2.9 | 12.3% | -11.8 | -2.6%
COc1ccc(-n2cnnc2SCC(=O)NC2CCS(=O)(=O)C2)cc1 (stereo not given) | 0.1% | nt | -1.9 | 2.0% | 16.3 | 4.1%
COc1ccc(CNc2nc3ccccc3n2C)c(OC)c1 | 101.3% | -0.8% | 39.8* | -7.9% | 81.9* | 138.5%
Cc1ccsc1/C=N/Nc1cccc(C(=O)O)c1 | ? | 0.4% | 55.9* | -11.2% | 118.2* | 342.4%
CCCCOCCCNC(=O)C[C@@H]1C[C@@]2(C(=O)OC)CCCCC=C2N(Cc2ccccc2)C1=O | nt | nt | nt | 8.4% | nt | nt
COc1ccc(C(CNC(=O)c2cc(F)c(F)c(F)c2F)N2CCOCC2)cc1 (stereo not given) | -3.7% | -0.1% | -2.6 | 1.6% | -9.7 | -13.5%
COc1cccc(OCCNc2ccc([N+](=O)[O-])cn2)c1 | ? | -7.6% | nt | 3.8% | nt | -0.4%
CN(CC(=O)NCCc1ccc(Cl)cc1)S(=O)(=O)c1cccs1 | -1.0% | -1.6% | 21.5* | -8.8% | 34.2* | 3.9%
O=C(Nc1ccc(O)cc1)N1CCOCC1 | 54.7% | -8.7% | 0.7 | 0.7% | 8.3 | 62.2%
COc1cc(C)c(N)cc1C(C)C | nt | 1.7% | 0.7 | -17.1% | -0.8 | 3.5%
COc1ccccc1C(=O)Nc1ccc2c(c1)nc1n2CCN(C2CCCCC2)C1 | ? | -9.6% | -1.8 | 20.4% | -5.1 | ?
O=C(Nc1ccc(Cl)cc1)O/N=C(\c1ccccc1)c1ccccn1 | 39.2% | 5.6% | 20.5* | 10.2% | 25.4 | 15.1%
COC(=O)CCNC(=O)CCc1ccc(S(=O)(=O)N2CCCCCC2)cc1 | ? | 1.5% | nt | -1.8% | nt | ?
COc1cccc(C(=O)Nc2cccnc2)c1 | nt | 5.5% | 48.3* | 11.8% | 69.9 | 87.2%
CS(=O)(=O)N1N=C(c2ccc3nccnc3c2)CC1c1ccccc1 (stereo not given) | ? | 1.6% | 17.0* | 1.0% | 34.7 | ?
SMILES | Pf growth 96h | SARS PLP yeast | Cycloheximide cs | AMA1-RON2 inh | Shiga toxin inh | Pf growth 48h
COc1cccc(OCCCN2CCCCC2)c1 | -15.7% | -7.9% | -2.7 | 3.5% | -18.2 | 24.0%
COc1cc(/C=N/Nc2ccc(Cl)c(C(=O)O)c2)ccc1OCC(=O)N1C(C)CCCC1C (stereo not given) | ? | 12.0% | 18.5 | 7.1% | 59.4* | -7.6%
Cc1ccc(S(=O)(=O)[N-]c2nc3ccccc3nc2-n2cc[n+](Cc3ccccc3)c2)cc1 | 1.47µM* | -0.2% | 1.6 | 8.2% | -2.3 | 4.15µM*
CC(=O)c1ccc(Sc2nnc(C)s2)c([N+](=O)[O-])c1 | ? | -0.2% | 2.0 | -1.6% | -4.2 | -18.3%
CCOC(=O)C(N)CSC1CC(=O)N(CCc2ccccc2)C1=O (stereo not given) | 138.7% | -4.3% | -1.8 | 46.6% | -4.0 | 25.5%
CCCCNC(=O)C1C2C=CC(C2)C1C(=O)O (stereo not given) | -1.3% | -5.6% | -4.9 | 0.4% | -9.2 | 26.6%
O=C(CN(C(=O)Cn1nnc(-c2cccs2)n1)c1ccc2c(c1)OCCO2)NCC1CCCO1 (stereo not given) | ? | 1.4% | -2.0 | 0.0% | -6.3 | 5.6%
COC(=O)c1c(O)c2ccccc2[nH]c1=O | nt | -3.5% | -0.6 | -14.6% | -2.6 | -1.6%
COc1ccc(C(CNC(=O)c2oc3ccc(OC)cc3c2C)N2CCCC2)cc1 (stereo not given) | 9.28µM* | -0.2% | nt | -16.2% | nt | 8.28µM*
CCCCCCCC(=O)Nc1ccc(S(=O)(=O)Nc2nccs2)cc1 | -25.7% | 5.9% | -6.0 | -1.5% | -8.3 | 7.1%
Oc1ccc(Cl)cc1-c1cc(-c2ccccc2Cl)[nH]n1 | 5.3% | -0.9% | 23.1* | 76.3% | 51.7* | 9.28µM*
O=C(Nc1ccccc1C(=O)NCc1cccnc1)c1ccccc1F | ? | 1.6% | -1.3 | -6.4% | -1.0 | 15.8%
O=c1c2sccc2nc(SCc2cc(=O)n3cc(Cl)ccc3n2)n1Cc1ccccn1 | 7.9% | -0.3% | 40.9* | -0.5% | 82.4* | 185.7%
CC(C)(C)c1ccc(C(=O)Nc2nnc(Cc3c[nH]c4ccccc34)s2)cc1 | ? | 8.5% | 12.4 | 24.8% | 13.4 | 7.7%
O=C(OCC(=O)N1CCOCC1)c1ccccc1O | 87.1% | -1.4% | 28.6* | -7.3% | 72.3* | 71.0%
COc1ccc(CC(=O)NNC(=O)c2cnccn2)cc1 | 23.1% | 2.8% | -2.5 | 110.5% | -5.8 | 7.6%
CCN1C(=O)[C@H]2[C@@H](c3ccc(C(F)(F)F)cc3)N[C@]3(CCCN(Cc4ccc(Cl)cc4)C3=O)[C@H]2C1=O | nt | nt | nt | -8.2% | nt | nt
Cc1cnc(C(=O)Nc2cc(F)ccc2C)cn1 | -11.3% | -1.7% | 12.3 | 15.2% | 26.4 | 24.9%
O=C(N[C@@H](Cc1c[nH]c2ccccc12)C(=O)NC1CC1)c1ccccc1Cl | -14.6% | 6.4% | 46.6* | -2.7% | 28.2 | 23.5%
Cc1cccc(C)c1OC(=O)CCN1C(=O)C2C3C=CC(C4CC34)C2C1=O (stereo not given) | 18.4% | 2.3% | 16.7 | -8.1% | 14.2 | 0.0%
c1ccc(COc2ccc(OCCCCN3CCCC3)cc2)cc1 | 27.5% | -0.2% | 19.4* | 5.2% | 81.9* | -31.8%
S=c1[nH]ncn1/N=C/c1cccs1 | 22.5% | -5.6% | -1.5 | -4.8% | -6.8 | ?
N/C(=N\OS(=O)(=O)c1ccccc1)c1ccncc1 | 8.28µM* | 0.6% | -1.9 | 0.0% | 24.8 | ?

Screening data: PubChem, National Center for Advancing Translational Sciences (NCATS)
